About 1,200 (3.2%) of roughly 38,000 compounds showed an effect of 50% or more. The median lay at about -58%. The sample holds strong results, similar compounds and a random draw of the others, so the mix is not that of the screen.
Tested on: Plasmodium falciparum
Experiment: Calibr Malaria Delayed Death Assay SOP
Assay type: functional, organism-based
Set-up: scale not given: in the data most compounds retested in dose-response had high values
Details: concentration 4.99e-06 (unit not given; other assays of the set use mol/L)

Compound	Percent Effect [%]
CN(C)CCCn1ccnc1C1CCCN(c2ncc(Cl)cc2F)C1 (centres undefined)	83.94
CN(Cc1ccc(-n2cccn2)cc1)c1cc(N)nc(N)n1	39.62
COc1cccc(CN2CCCCCC2c2sccc2C)c1O (centres undefined)	-12.07
CCc1ncc2c(n1)CN(CC(=O)Nc1ccc(Cl)cn1)CC2	58.18
CCOc1cccc2c1OCC(=O)N(c1ccc(N(C)C)cc1)C2	-248.2
CN1CCCC2(CCN(S(=O)(=O)c3ccc(-c4cnco4)s3)C2)C1=O (centres undefined)	-20.09
CCSc1cc(C(=O)NC2CCN(C(=O)c3ccncc3)CC2)ccn1	-119
Cc1nn(C)cc1CN1CCCCCC1c1ccccc1Cl (centres undefined)	-108.4
Cc1cc(C)nc(N2CCCC(c3nccn3CCCN(C)C)C2)c1 (centres undefined)	50.47
O=C(c1ccccc1Cl)N1CC[C@H](O)[C@@H](N2CCOCC2)CC1	-83.45
COc1cccc(-c2cc(C(=O)NCCCn3cnnc3)[nH]n2)c1	-185.9
Cc1cccc(CN(Cc2ccccc2)Cc2nccs2)n1	-42.32
NC(=O)Nc1ccc(C(=O)NCCn2cccc2)cc1	-116.7
Cn1nc(CN2CCCCC2)c2c1CN(C(=O)c1ccccc1)C2	-57.34
COCCCNC(=O)c1cc(-c2cnc(N3CCOCC3)nc2)cn1C.O=C(O)C(F)(F)F	-55.95
Cc1ccc(C)c(Oc2cc(-n3nc(C)c(C#N)c3N)nc(C)n2)c1	-175
I.c1ccc(OCCNC2=NCCCN2)cc1	17.05
O=C(NCCN1CCCC1)c1cc2c(s1)CCN2C(=O)c1ccccc1	-40.79
COc1ccc(-c2ncccc2C(=O)N2C[C@H]3CC[C@@H]2C3)cn1	-112.3
CC(NCc1cnc(C2CCC2)s1)c1ccccc1-n1cccn1 (centres undefined)	-47.47
Cc1nnsc1CN1C[C@H]2CC[C@@H]1CN(Cc1ccccn1)C2	-7.135
O=C(Cc1ccsc1)N1Cc2nc(CN3CCCCC3)oc2C1.O=C(O)C(F)(F)F	-52.68
CC(C)c1nn(C)c(N(C)C)c1CNCC(O)c1cccc(F)c1 (centres undefined)	28.02
CN1CCC(O)(CNCc2ccc(F)c(C(F)(F)F)c2)CC1	82.66
Cc1cc2n(n1)CC(CNC1CCN(C(=O)c3ccco3)CC1)CN2 (centres undefined)	-80.47
CCOC(=O)COc1nc(CC(C)C)c2c(c1C#N)CCC2	-73.52

Compound	Percent Effect [%]
c1ccc(C2(NCC3CNc4ccnn4C3)CCC2)cc1 (centres undefined)	13.04
O=C(Nc1nncs1)N1CCC(c2ccc(O)cc2)CC1	-154
COc1ncccc1CNCc1c(C(C)C)nn(C)c1Cl	51.46
NC1CCCc2nc(-c3ccccc3)ncc21 (centres undefined)	-87.16
CC(C)NC(=O)c1nn(C)c(NC(=O)Cc2ccccc2)c1F	-24.59
Cn1ccnc1CNC[C@H]1Cn2cc(-c3ccccc3)nc2CO1	55.94
CC(C)[C@H](NC(=O)NC1CCS(=O)(=O)C1)C(=O)NCc1ccccc1 (some centres undefined)	-124.5
CN1CCN(S(=O)(=O)c2cccc(F)c2)c2cnccc21	11.1
CCCn1c(C)c(CC(=O)NCC(N)=O)c2c1CC(C)(C)CC2=O	-28.28
Cc1ccc(CN2CCCC3(CCN(Cc4ccc(C)o4)C3)C2)o1 (centres undefined)	14.98
CC1Oc2c(cccc2C(=O)N2CCCCCC2)NC1=O (centres undefined)	-198.9
O=S(=O)(NC[C@H]1C[C@@H]2CCN1C[C@@H]2CN1CCCC1)c1ccc(Cl)cc1	89.33
CC(N)Cc1ccccc1Sc1ccc(O)cc1.CC(N)Cc1ccccc1Sc1ccc(O)cc1.O=C(O)C(=O)O (centres undefined)	71.69
Cc1ccc(C(=O)N(Cc2cccnc2)C[C@@H]2CCC(=O)N2)s1	-86.25
Cc1cc(C2CCCN2C(=O)NCc2c(C)cc(C)[nH]c2=O)on1 (centres undefined)	-57.59
COc1ccc(-n2cc(CNC(=O)c3cscn3)nn2)cc1	-125.4
CC(C)c1nn(C)c(N(C)C)c1CNCC(O)c1ccccc1 (centres undefined)	-60.19
Cc1ncnc(N2CCCN(c3nc4ccccc4s3)CC2)c1C	-444.8
Cc1noc(-c2ccnc(N3CCC(CN4CCOCC4)CC3)c2)n1	-57.29
CNCC(=O)NC1CC(C)(C)Cc2nc(C(C)(C)C)ncc21 (centres undefined)	3.513
CC(C)c1nc(C2CCCN2C(=O)CCn2cncn2)no1 (centres undefined)	-126.6
Cn1nc2c(cc1=O)CN(c1nc3ccccc3s1)CC2	-163.5
O=C(O)CCNC(=O)C1(c2cccc(Br)c2)CCOCC1	-140.1
Cc1cc(C)c(S(=O)(=O)Nc2cccc3c2OCCO3)cc1C(=O)O	-20.88
CCn1ccc(-c2cc(C(=O)O)n3nc(C)c(Cl)c3n2)n1	-42.05
Cc1cc2n(n1)CC(CNC1CCN(CCc3ccccc3)CC1)CN2 (centres undefined)	67.68

Compound	Percent Effect [%]
CCN(CC)CCNC(=O)c1cnc(-c2ccccc2)nc1	-36.61
CC/N=c1\nc(NCC)nc2n1C(O)(Nc1cc(Cl)ccc1Cl)CS2 (centres undefined)	-3.589
c1ccc2sc(N3CCN(c4ncnc5c4CCC5)CC3)nc2c1	-56.68
OCc1ccccc1CNCC1CNc2ccnn2C1 (centres undefined)	-1.893
Cc1ccccc1C(C(=O)NCCn1cccc1)N(C)C (centres undefined)	36.37
CC(=O)N1CCc2c(nc(-c3ccccn3)nc2N(C)CC(O)CO)C1 (centres undefined)	-23.68
CC(C)CC(C)NC1CCN(c2ccc(-c3cscn3)cc2)CC1 (centres undefined)	-115.7
Cc1c[nH]c(C(=O)N2CCCC2c2ccc(C(=O)N3CCSCC3)s2)n1 (centres undefined)	-168.9
COc1cccc(CN(C)C(=O)c2csc(-c3nnc[nH]3)n2)c1	-25.24
CCC(CNC(=O)c1cc(OC)ccc1Br)N1CCc2ccccc2C1 (centres undefined)	0.2059
Cc1ccc(CNCc2nccn2C)c(OC(C)(C)C)c1	8.3
Cc1ccc(CN(C)CC2(O)CCCN(C)C2)o1 (centres undefined)	53.08
CN(C)CCn1ccnc1C1CCCN(c2ncc(Cl)cc2F)C1 (centres undefined)	35.69
O=C(NC[C@H]1C[C@@H]2CCN1C[C@@H]2CN1CCCCC1)Nc1ccccc1	-35.07
CCc1ccc2nc(-c3cnn(C)c3)cc(C(=O)N3CCOCC3)c2c1	-101.2
Cc1ccc(NC2CCN(C(=O)COC3CCCC3)CC2)nn1	-115.6
CN(Cc1cccnc1)C1CC2(CCN(C(=O)c3ccnnc3)CC2)C1	-29.79
O=C(NCCc1coc(-c2ccccc2)n1)NC1CC1	-110.7
Cc1cc(CNC(=O)N2CCN(c3ccc(Cl)cn3)CC2)c(C)o1	-63.56
CNS(=O)(=O)CCCN1CCCCCC1c1ccc(C)o1 (centres undefined)	7.133
CN(Cc1cc2n(n1)CCCNC2)Cc1n[nH]c2c1CCC2	-43.74
CNS(=O)(=O)CCCN1CCCC1c1cc(C)on1 (centres undefined)	-107.9
Nc1nnc(SCc2cc(=O)n3c4c(sc3n2)CCCC4)[nH]1	-122.1
CCS(=O)(=O)NCc1cccnc1N1CCCC(O)C1 (centres undefined)	-44.06
N#Cc1c(Cl)nsc1NCCCN1C(=O)COc2ccccc21	55.67
COc1ccc(CCN)cc1-c1ccc(C(N)=O)cc1	6.686

Compound	Percent Effect [%]
COc1cc(N2C[C@@H]3COC[C@]3(COCc3ccccn3)C2)ncn1.O=C(O)C(F)(F)F.O=C(O)C(F)(F)F	-135.9
O=C1NCCN1C1CCN(c2ccnc(-c3ccccc3)n2)CC1	-68.77
Cc1csc(CNC(=O)NCC(C)Cn2nc(C)cc2C)n1 (centres undefined)	-114.8
CC(C)c1cc(C(=O)N2C[C@H]3CC[C@@H]2CN(Cc2ccccn2)C3)no1	-200.1
COc1ccccc1N1CCC(CNC(=O)CN2CSCC2=O)C1 (centres undefined)	-74.71
COc1ncccc1CNCc1c(C(C)C)nn(C)c1N(C)C	6.61
CCS(=O)(=O)N1Cc2ncn(CC3CC3)c2C(COCC2CC2)C1.O=C(O)C(F)(F)F (centres undefined)	-83.39
CCOCc1nc2c(c(N(C)Cc3ccsc3)n1)CCNCC2	63.06
CN1CCN(S(=O)(=O)c2ccc(Cl)c(Cl)c2)c2cnccc21	89.32
COc1ccc(-c2ccccc2CCN)c(OC)c1	80.76
CC(C)OCCCNC(=O)c1cccnc1N1CCOCC1	-113.7
Cc1ccc2nc(CN(C)Cc3n[nH]c4c3CCCCC4)[nH]c2c1C	85.65
COc1c(CNCC(c2cccc(F)c2)N(C)C)c(C(C)C)nn1C (centres undefined)	19.73
O=S(=O)(NC[C@H]1C[C@@H]2CCN1C[C@@H]2CN1CCOCC1)c1ccccc1	-72.09
Cc1ccccc1C(C(=O)NCCN1CCC(CO)CC1)N(C)C (centres undefined)	-106.7
Cc1ccc2[nH]c(CN(C)Cc3n[nH]c4c3CCC4)nc2c1	82.04
O=C(O)C(F)(F)F.O=C1[C@H]2CN(S(=O)(=O)C3CC3)C[C@H]2CN1Cc1cccnc1	-0.2941
O=C(CN1C[C@H]2CC[C@@H]1CN(Cc1ccccn1)C2)Nc1ccccc1	82.97
COCC(O)CN1CCC(=O)N(Cc2ccccc2)Cc2ccccc21 (centres undefined)	-18.3
CN(CC1(CO)CCC1)C(=O)c1cc(COc2ccccc2F)[nH]n1	-88.13
CNS(=O)(=O)CC(=O)NC(C)Cc1ccccc1Br (centres undefined)	-190.6
COc1ccc(OCCN(C)C(=O)c2ccc(OC)cc2O)cc1	-28.6
COCCNc1nc(C2CCCC2)nc2c1CCNCC2	52.24
CN(C)CCN1CCO[C@@H]2CCN(C(=O)c3cccn3C)CC[C@H]21	-62.97
O=C(NCCN1CCCCC1)c1nc2ccccc2c(=O)[nH]1	-48.08
CN(Cc1cccnc1)c1nc(-c2ccccn2)nc2c1CCNCC2	53.3
